# Compound activity from PubChem BioAssay.
# JMJD2A Tudor: blocks the human JMJD2A Tudor domain; O75164; AlphaScreen JMJD2A-Tudor / H3K4me3 peptide binding; Potency, µM (highest dose often 114 µM), without a hit: at the top dose activity change, negative = inhibition, most hits filed as inhibitors; 390,000 tested, 4.4% active; further: potency means the concentration at half of the fitted maximal effect; on the % scale 0 is the no-effect control and ±100 the full control effect; nearly all actives have a fitted effect of over 50% in size
# Target sequence (O75164 whole entry, looked up, the tested form may be a part): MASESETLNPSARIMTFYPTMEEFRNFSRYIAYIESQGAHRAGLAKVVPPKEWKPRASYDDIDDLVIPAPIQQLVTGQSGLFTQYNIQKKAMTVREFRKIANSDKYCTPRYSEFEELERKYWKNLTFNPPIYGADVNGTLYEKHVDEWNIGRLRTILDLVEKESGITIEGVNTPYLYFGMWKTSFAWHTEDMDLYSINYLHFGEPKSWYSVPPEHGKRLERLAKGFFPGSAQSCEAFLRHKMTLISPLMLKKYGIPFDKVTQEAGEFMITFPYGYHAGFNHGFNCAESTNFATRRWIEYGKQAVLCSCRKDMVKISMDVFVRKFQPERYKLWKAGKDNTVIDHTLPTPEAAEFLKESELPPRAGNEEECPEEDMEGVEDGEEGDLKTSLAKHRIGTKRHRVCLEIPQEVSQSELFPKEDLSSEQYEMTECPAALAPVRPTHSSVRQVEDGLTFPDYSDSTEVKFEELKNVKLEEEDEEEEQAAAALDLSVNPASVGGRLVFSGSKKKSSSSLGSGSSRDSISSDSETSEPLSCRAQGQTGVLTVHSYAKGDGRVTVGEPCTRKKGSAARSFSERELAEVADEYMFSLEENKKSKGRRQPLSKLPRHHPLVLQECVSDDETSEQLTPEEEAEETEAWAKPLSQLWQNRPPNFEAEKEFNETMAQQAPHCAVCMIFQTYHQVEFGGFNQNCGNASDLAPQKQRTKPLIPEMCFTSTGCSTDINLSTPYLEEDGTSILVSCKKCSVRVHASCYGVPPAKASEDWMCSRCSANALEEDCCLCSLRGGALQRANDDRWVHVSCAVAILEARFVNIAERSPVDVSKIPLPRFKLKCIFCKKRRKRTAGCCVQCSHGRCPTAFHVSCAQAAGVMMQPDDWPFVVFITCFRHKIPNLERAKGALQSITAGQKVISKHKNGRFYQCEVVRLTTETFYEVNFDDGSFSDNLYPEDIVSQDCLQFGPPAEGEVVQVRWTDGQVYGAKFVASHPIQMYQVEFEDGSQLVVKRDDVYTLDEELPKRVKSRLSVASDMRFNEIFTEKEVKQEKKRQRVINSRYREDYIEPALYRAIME
# PLK1 PBD inh: blocks phosphopeptide binding to human PLK1 polo-box domain | P53350 | Plk1 PBD binding of FITC phosphopeptide, fluorescence polarization | 360,000 tested, 2.8% active | Potency, µM, for the others: max response, negative = inhibition, actives largely listed as inhibitors; further: potency means the concentration at half of the fitted maximal effect; series mostly up to about 57 µM; on the % scale 0 is the no-effect control and ±100 the full control effect; nearly all actives have a fitted effect of over 65% in size
# BAZ2B inh: BAZ2B (human) inhibition. AID 504333. Potency, µM (top dose mostly 114 µM), for inactives: top-dose activity change, negative = inhibition, usual class: inhibitors. AlphaScreen BAZ2B-H3K14Ac peptide displacement. 360,000 tested, 4.4% active. Q9UIF8; further: potency means the concentration at half of the fitted maximal effect; on the % scale 0 is the no-effect control and ±100 the full control effect; nearly all actives have a fitted effect of over 60% in size
#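 Inhibition is scored as reduced AlphaScreen emission. The BAZ2B/b-H3(5-23)K14Ac complex (50 nM each) in PBS pH 7.4, 0.01% Tween-20 meets compound (up to 110 uM) for 30 min at RT before bead addition.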
# PI5P4Ka inh: blocks human PI5P4K alpha kinase activity | max response, % | PI5P4Kalpha enzyme, ADP-Glo luminescence, 60 min; hits give low values | P48426 | 330,000 tested, 1.2% active; active means max response of -50% or lower; inconclusive means between -30% and -50%; inactive means -30% or higher; further: value at the top dose of about 77 µM; on the % scale 0 is the no-effect control and ±100 the full control effect
#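 Human PI5P4Kalpha with substrate in 0.038 M HEPES pH 7.4, 0.28 mM EGTA, 0.1% CHAPS, 5% DMSO; reaction started with 5 microM ATP (final), 60 min at room temperature. ADP formed read by ADP-Glo luminescence.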
# GCN5L2 inh: inhibitors of human GCN5L2 histone acetyltransferase. Q92830. GCN5L2 HAT assay, ThioGlo1 CoA-SH fluorescence. Potency, µM (titrated, usually from 58.9 µM), inactives show at the highest dose activity change, negative = inhibition, most hits filed as inhibitors. 390,000 tested, 0.21% active; further: potency means the concentration at half of the fitted maximal effect; on the % scale 0 is the no-effect control and ±100 the full control effect
#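 Compounds, pin-transferred from DMSO stocks, meet 20nM GCN5L2 for 15 min before the reaction begins with H3(1-25) peptide (75uM) and acetyl-CoA (70uM). Thiol-reactive ThioGlo1 reports CoA release over 20 min at room temperature.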
# HP1b binding inh: inhibitors of HP1-beta chromodomain binding to methylated histone tails | 390,000 tested, 0.56% active | AID 540317 | AlphaScreen HP1-beta / biotin-H3K9me3 peptide binding | P83916 | Potency, µM (doses to about 114 µM), inactives show at the top dose activity change, negative = inhibition, hits mostly inhibitors; further: potency means the concentration at half of the fitted maximal effect; nearly all actives have a fitted effect of over 70% in size
#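 Compound inhibition of the preformed complex between 50 nM HP1-beta and 50 nM biotinylated H3K9me3 peptide was read by AlphaScreen. Buffer was PBS pH 7.4 with 0.01% Tween-20. Incubations ran 30 min at room temperature, with 10 ug/mL donor/acceptor beads.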
# TbPYK inh: confirmation of Trypanosoma brucei pyruvate kinase inhibitors. shares compounds with PLK1 PBD inh. recombinant TbPYK, Kinase-Glo ATP luminescence. Potency, µM (top dose mostly 76.9 µM), without a hit: at the highest dose activity change, negative = inhibition, actives largely listed as inhibitors. 890 tested, 67% active. AID 720569; further: potency means the concentration at half of the fitted maximal effect; on the % scale 0 is the no-effect control and ±100 the full control effect; nearly all actives have a fitted effect of over 70% in size
# TbPYK ADP-Glo: orthogonal confirmation of Trypanosoma brucei pyruvate kinase inhibitors; 890 tested, 62% active; recombinant TbPYK, ADP-Glo luminescence, 60 min; Potency, µM (doses to about 76.9 µM), without a hit: at the top dose activity change, negative = inhibition, hits mostly inhibitors; shares compounds with PLK1 PBD inh; further: potency means the concentration at half of the fitted maximal effect; on the % scale 0 is the no-effect control and ±100 the full control effect; nearly all actives have a fitted effect of over 75% in size
# * marks the source's active call; other numbers are inactive results; ? = inconclusive; · = no result shown; [ ] = remark or other dose. Compounds with a hit are over-represented: about 7% of the library has one in this group of screens. Unless noted, the call rests on the fitted dose curve; in most records, active means well fitted curve in the direction sought with a large enough effect; inconclusive means small, poorly fitted or top-dose-only effect, or another doubt; inactive means no such curve, though single readings can be large; an effect the other way counts as inactive or inconclusive.
SMILES,JMJD2A Tudor,PLK1 PBD inh,BAZ2B inh,PI5P4Ka inh,GCN5L2 inh,HP1b binding inh,TbPYK inh,TbPYK ADP-Glo
CCOc1ccc(C(=O)NC(=S)Nc2ccccc2N2CCCCC2)cc1[N+](=O)[O-],?,-3%,23%,18,-6%,?,·,·
Cc1ccc(C(C)C)c(OCc2ccc(C(=O)Nc3ccc(S(N)(=O)=O)cc3C)o2)c1,?,·,-37%,·,-11%,4%,·,·
CCN(CC)c1ccc(C(=C2C=CC(=[N+](CC)CC)C=C2)c2ccc(N(CC)CC)cc2)cc1,1.3µM*,30µM*,·,-73*,·,2.8µM*,22µM*,14%
O=C1C=CC(=O)N1CCNc1ncc(C(F)(F)F)cc1Cl,?,2.7µM*,-30%,-18,0%,-1%,1.3µM*,4µM*
O=C1C(=Cc2ccc(Cl)cc2)CCc2ccccc21,·,2%,·,2,·,·,25µM*,7%
Cc1occc1-c1nnc(SCc2nnc(-c3ccc(Cl)cc3)o2)n1C,-35%[11.4 µM],3µM*,-21%,?,-2%,?,-8%,-6%
Cc1ccc2oc(C(=O)N(C)Cc3ccc(C)o3)c(C)c2c1,?,?,-16%[57.1 µM],-6,-16%,-14%,16µM*,28µM*
CCCN1C(=O)S/C(=C\c2ccc(N3CCOCC3)o2)C1=O,?,105%,-38%,-26,-21%,?,?,40µM*
Cc1cc(C)c(NC(=O)COc2cccnc2[N+](=O)[O-])c(C)c1,0%,-5%,-3%,-1,-5%,43%,·,·
CCN(CC)c1ccc(N)cc1S(=O)(=O)Nc1ccccc1OC,?,3.4µM*,?,?,-25%,11µM*,7.9µM*,11µM*
COc1ccc(C)cc1S(=O)(=O)N(CC(=O)NC1CCCC1)c1ccc(F)cc1,-4%,-5%,0%,7,3%,25%,·,·
CCCOc1cccc(C2c3c(oc4ccc(F)cc4c3=O)C(=O)N2c2nc(C)c(C(C)=O)s2)c1 (centres undefined),-10%,·,-4%,·,1%,15%,·,·
N#Cc1nc(Nc2cc(F)cc(F)c2)c2ncn(CCCN3CCCC3)c2n1,-21%,·,·,·,·,·,·,·
Cc1ccc(-c2nc(S(=O)(=O)c3ccc(C)cc3)c(N3CCCCC3)o2)cc1,-29%,·,?,·,-6%,-14%,·,·
C(=N\Nc1nc2ccccc2[nH]1)/c1ccc2ncccc2c1,-30%,1%,-19%,-20,-30%,28%,·,·
COc1ccc(-c2nnc3ccc(SCC(=O)N4CCN(c5ccccc5)CC4)nn23)cc1,?,-21%,·,-25,·,34%,?,?
CC1CCCCC12NC(=O)N(CC(=O)Nc1ccc(OC(F)F)cc1)C2=O (centres undefined),-8%,2%,·,0,-1%,34%,·,·
O=C1C(=Cc2ccccc2Cl)CCc2ccccc21,·,-18%,·,-27,·,·,25µM*,9%
C=CCN(CC=C)C(=O)c1ccccc1NC(=O)c1ccccc1C,-16%,-7%,-6%,8,3%,38%,·,·
Cc1ccc(O)c(NC2=C(Cl)C(=O)N(Cc3ccccc3)C2=O)c1,4µM*,3µM*,45µM*,-20,-7%,16µM*,16µM*,20µM*
CCn1cc(/C=C/C(=O)Nc2ccn(Cc3c(F)c(F)cc(F)c3F)n2)cn1,-25%,-17%,-6%,-6,-1%,8%,7.9µM*,13µM*
CCN1C(=O)/C(=C/C=C2/Sc3ccc4ccccc4c3N2CCO)SC1=S,-17%,-9%,?,-1,4%,5%,16µM*,?
CN(C)c1ncc2nc(-c3ccc(Cl)cc3)c(=O)n(C3CC3)c2n1,·,·,·,·,-21%,·,·,·
CN(Cc1cccs1)C(=O)CCc1c[nH]c2ccccc12,-29%,-10%,-32%,-1,0%,14%,·,·
COc1ccccc1N(C(C)=O)C1=C(Cl)C(=O)c2ccccc2C1=O,·,3µM*,·,-89*,·,·,-100%,0.79µM*
SMILES,JMJD2A Tudor,PLK1 PBD inh,BAZ2B inh,PI5P4Ka inh,GCN5L2 inh,HP1b binding inh,TbPYK inh,TbPYK ADP-Glo
O=C1C(=Cc2ccc(F)cc2)CCc2ccccc21,·,-15%,·,?,·,·,28µM*,10%
CCN(CC)c1ccc(C(=C2C=CC(=[N+](CC)CC)C=C2)c2ccccc2)cc1,16µM*,3.8µM*,·,-30,?,10µM*,35µM*,?
O=C1/C(=C\c2ccncc2)CCc2ccccc21,-20%,-8%,-9%,-28,-4%,41%,?,7%
OC(CCN1CCCCC1)(c1ccccc1)C1C[C@@H]2C=C[C@H]1C2 (some centres undefined),-15%,-3%,-10%,-3,-4%,51%,·,·
COc1ccccc1-n1c(=S)[nH]c2c(sc(=S)n2-c2ccccc2C)c1=O,79µM*,27µM*,-24%,-23,-14%,?,5µM*,14µM*
COc1ccc(CCNC(=O)c2cc3c(=O)[nH]c4ccc(C)cc4c3s2)cc1OC,-18%,·,-8%,·,-5%,9%,·,·
CC1CCc2c(sc(Nc3nc4c(F)cccc4s3)c2C(N)=O)C1 (centres undefined),?,-6%,-3%,?,-11%,-6%,8.9µM*,14µM*
CC1=C(C)CS(=O)N(S(=O)(=O)c2ccc(Cl)cc2)C1 (centres undefined),-12%,1.3µM*,2%,-20,-4%,64%,16µM*,28µM*
COc1ccc(C=C2CCc3ccccc3C2=O)cc1,·,4%,·,?,·,·,25µM*,12%
COc1ccc(-n2nnnc2Sc2ccc(S(=O)(=O)N3CCOCC3)cn2)cc1,22µM*,9.5µM*,-2%,-28,-6%,?,14µM*,18µM*
CC(=O)Nc1nonc1-c1nnc(SCc2ccccc2)n1C,-7%,·,-4%,·,-3%,42%,·,·
COc1cc(C2C(=O)N(C3CCCCCC3)CC(=O)N2Cc2ccccc2)ccc1OC(C)C (centres undefined),-17%,·,-8%,·,-5%,14%,·,·
COC1=C(OC)C(=O)C(Sc2ccc3ccccc3c2)=CC1=O,3.5µM*,0.75µM*,·,-91*,·,4.5µM*,0.35µM*,2.2µM*
CCOc1ccccc1-n1c(=S)sc2c(=O)n(-c3ccccc3)c(=S)[nH]c21,79µM*,3%,-30%,-21,-12%,24%,11µM*,11µM*
Cc1cc(N2CCN(c3ncccn3)CC2)nc2c(C)cccc12,13%,3%,70%,28,-8%,59%,·,·
